High-throughput results from PubChem.
KinaseGlo FLuc – blocks Kinase-Glo luciferase, a counter-screen artifact; Q27757; Potency, µM (series often up to 38.3 µM), for the others: at the highest dose activity change, negative = inhibition, usual class: inhibitors; hit rate 0.28% among 200,000; Kinase-Glo luciferase, ATP luminescence, 8 min; further: nearly all actives have a fitted effect of over 60% in size
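Inhibition of Kinase-Glo luciferase light generation was assessed at 10 uM ATP in pH 7.2 imidazole buffer, with luminescence measured after eight minutes at ambient temperature.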
VP16 counter – counter-screen for ROR gamma inhibitors: Gal4-VP16 reporter; Potency, µM (top dose mostly 53.6 µM), for inactives: at the top dose activity, negative = inhibition, usual class: inhibitors; hit rate 3.5% among 310,000; Drosophila S2 Gal4-VP16 UAS-luciferase, luminescence, 20 h;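 further: Gal4-VP16 expression switched on by copper sulfate through the metallothionein promoter; nearly all actives have a fitted effect of over 50% in size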
RORg inh – blocks mouse ROR gamma transcriptional activity. Potency, µM (highest dose often 53.6 µM), without a hit: at the highest dose activity change, negative = inhibition, most hits filed as inhibitors. AID 2551. hit rate 5.4% among 310,000. Drosophila S2 Gal4-RORgamma UAS-luciferase reporter, 20 h; further: nearly all actives have a fitted effect of over 60% in size
Target sequence (P51450 whole entry, looked up, the tested form may be a part): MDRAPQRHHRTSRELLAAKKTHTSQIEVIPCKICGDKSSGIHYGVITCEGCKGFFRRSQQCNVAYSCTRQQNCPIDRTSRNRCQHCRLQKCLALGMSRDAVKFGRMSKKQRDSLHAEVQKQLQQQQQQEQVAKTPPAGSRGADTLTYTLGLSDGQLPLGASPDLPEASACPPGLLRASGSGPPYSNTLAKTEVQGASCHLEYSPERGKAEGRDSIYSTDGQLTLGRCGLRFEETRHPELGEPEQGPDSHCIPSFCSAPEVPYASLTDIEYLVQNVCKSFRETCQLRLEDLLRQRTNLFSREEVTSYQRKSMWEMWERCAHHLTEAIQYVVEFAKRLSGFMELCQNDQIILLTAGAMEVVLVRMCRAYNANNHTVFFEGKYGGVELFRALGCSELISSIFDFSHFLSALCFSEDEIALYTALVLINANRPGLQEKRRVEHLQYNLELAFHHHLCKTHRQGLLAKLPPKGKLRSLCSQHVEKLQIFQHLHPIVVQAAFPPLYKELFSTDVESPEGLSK
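Stably transfected Drosophila Schneider cells are the test system, with ROR gamma fused to Gal4 and luciferase under UAS control; luminescence is read after 20 hr of 700 uM copper sulfate induction at ambient temperature.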
Starred values were filed as active, the others as inactive; u = inconclusive; x = not tested or not shown; [ ] = another dose, or the depositor's remark. Rows were chosen to be rich in hits. Some 6.4% of all compounds tested hit in one or more screens of this group. The call rests on the fitted dose curve; in most records, active means well fitted curve in the direction sought with a large enough effect; inconclusive means small, poorly fitted or top-dose-only effect, or another doubt; inactive means no such curve, though single readings can be large; an effect the other way counts as inactive or inconclusive. On the % scale 0 is the no-effect control and ±100 the full control effect; potency means the concentration at half of the fitted maximal effect.

SMILES | KinaseGlo FLuc | VP16 counter | RORg inh
CC(O)C(N)C(=O)O (stereo unspecified) | x | -7.3% | 0.3%[10 µM]
COc1ccc(Br)cc1C1CC(=O)C(C)C(c2cc(Br)ccc2OC)N1 (stereo unspecified) | x | -6.6% | 13.4%
CCCCNC(=S)NCc1ccc2[nH]c3c(c2c1)CCCC3 | 1.8% | 10µM* | 5.01µM*
COc1cccc(/C=N/n2c(C3CCCCC3)n[nH]c2=S)c1O | x | 12.6µM* | 10µM*
CCCCCc1n[nH]c2c1CCCC2 | x | -25.6% | 10µM*
CN(C)c1ccc(/C=N/n2c(C3CCCCC3)n[nH]c2=S)cc1 | x | 6.31µM* | 2.51µM*
Cc1ccc2nc(SCC3CCCCO3)[nH]c2c1 (stereo unspecified) | x | 6.31µM* | 5.62µM*
CC(=O)Nc1ccc(C(=O)N/N=C/c2ccccc2OC(=O)c2ccc(Cl)cc2)cc1 | 3.9% | -8.5% | u
CCc1ccc(NC(=S)Nc2ccc3[nH]c(=O)[nH]c3c2)cc1 | x | -65.5% | 12.6µM*
COc1ccccc1/C=C/C=N/n1c(-c2cc(C)[nH]n2)n[nH]c1=S | 1.1% | u | u
CN=c1scc(C)n1/N=C/c1ccc(O)cc1 | -5.8% | 2.51µM* | u
Cc1ccc2c(c1)COc1c3ccc(C(=O)NCC4CC4)cc3nn1-2 | x | -24.3% | -38.8%
C/C(CC(=O)N1CCN(C=O)CC1)=N\NC(=O)c1cc2ccccc2cc1O | -0.9% | -18.6% | -27.5%
Cc1nc2ccccn2c1C(=O)NCCCN1CCOCC1 | -3.8% | x | -34.2%[0.365 µM]
C=C1CCN(C(C)C(=O)OCc2cccc(C)c2)S(=O)(=O)c2ccccc21 (stereo unspecified) | x | 1.7% | 5.3%
CCN(CC)c1ccc(/C=N/NC(=O)c2c(-c3ccccc3)noc2C)cc1 | x | u | 11.2µM*
N/C(=N\OC(=O)c1cccc(F)c1)c1cccc([N+](=O)[O-])c1 | x | -7.6% | 19.0%
COc1ccc(C2CC2C(=O)c2ccccn2)cc1 (stereo unspecified) | 0.1% | 10.7% | 20.7%
O=C1C=C(NCCc2ccccc2)C2(CCCCC2)O1 | -1.1% | 3.3% | 0.8%
O=C(Nc1nnc(SCc2ccc(F)cc2)s1)c1ccccn1 | -4.0% | 1.41µM* | 0.794µM*
S=c1[nH]c(-c2ccccc2)cn1/N=C/c1cccc2ccccc12 | 2.5% | u | 2.51µM*
Cc1onc(-c2c(F)cccc2Cl)c1C(=O)Nc1nnc(-c2ccccc2)s1 | -0.1% | u | 14.1µM*
C1CN(c2nc3nonc3nc2N2C[C@H]3CC[C@H]2C3)CCS1 | 0.2% | 2.0% | 8.9%
CC(C)(C)c1ccc(NC(=S)NCc2cccs2)cc1 | -4.2% | 10µM* | 7.08µM*
Cc1ccc(C(=O)N/N=C\c2cc3c(cc2Br)OCO3)cn1 | x | -2.3% | -0.3%
SMILES | KinaseGlo FLuc | VP16 counter | RORg inh
Cc1ccc(-n2c(-c3ccccc3)c[nH]c2=S)cc1 | x | 6.31µM* | 2.24µM*
Cc1ccc(C2(c3noc(CN4C[C@@H](C)O[C@@H](C)C4)n3)CCCC2)cc1 | x | -14.3% | 10.6%
CCOC(=O)C1CCN(C(=O)CCc2c(C)nc3cc(-c4ccccc4)nn3c2C)CC1 | -0.4% | 9.2% | -34.1%
COCCNC(=S)N1CCc2cc(OC)c(OC)cc2C1COc1cc(C)cc(C)c1 (stereo unspecified) | 0.9% | 22.4µM* | u
Cc1ccc(OCc2cc(C(=O)N3CC4C[C@@H]5CC3C[C@H](C4)C5)no2)cc1C | x | u | 20.8%
COc1ccc(C(=O)OCc2nc(N)nc(Nc3ccccc3C)n2)cc1OC | -1.1% | 5.2% | 17.8µM*
COc1ccc(N(CN2C(=O)C3CCCCC3C2=O)C(=O)c2ccco2)cc1 (stereo unspecified) | x | -7.2% | 0.2%
O=C(Nc1cccc(F)c1)C1CCN(C(=O)N2CCOc3ccccc32)CC1 | x | 8.9% | 4.2%
O=C(NCCN1CCCCC1)Nc1cccc(F)c1 | x | 4.1% | -1.8%
O=C(COc1ccccc1)NCC(=O)N/N=C/c1cccs1 | 0.9% | 2.8% | 33.2%
Cc1noc(C)c1-c1ccc2ncnc(NC3CC3)c2c1 | -2.5% | -15.6% | -25.0%
O=c1oc(Nc2cccc(Cl)c2)nc2ccccc12 | -4.2% | -9.9%[10 µM] | -37.2%
